CHX counter: Cycloheximide Counterscreen for Small Molecule Inhibitors of Shiga Toxin | cell reporter, cycloheximide protein synthesis inhibition counterscreen | max response, % | hit rate 12% among 300,000; in the data active means max response mostly above about 13%, no sharp cut-off; inactive means mostly below about 14%; further: read at 38.3 µM for the half of the compounds with a filed dose; 0% is about no effect
Pf growth 96h: Primary qHTS for delayed death inhibitors of the malarial parasite plastid, 96 hour incubation; AID 504834, 2011; P. falciparum luciferase reporter growth, 96 h; Potency, µM (top dose mostly 28.7 µM), inactives show at the highest dose activity change, negative = inhibition, hits mostly inhibitors; hit rate 6.9% among 320,000; further: potency means the concentration at half of the fitted maximal effect; on the % scale 0 is the no-effect control and ±100 the full control effect
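Compounds incubated with erythrocytes infected by luciferase-expressing P. falciparum (2% hematocrit, 0.05% parasitemia final) for 96 hours, 37 C in 5% CO2. Growth inhibition scored as decreased luciferase luminescence.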
Shiga toxin inh: A qHTS for Small Molecule Inhibitors of Shiga Toxin | hit rate 9.2% among 290,000 | inhibition, % at 38.7 µM | AID 2315, 2010 | Vero cells, Shiga toxin protein synthesis inhibition reporter; in the data active means inhibition mostly above about 28%, no sharp cut-off; inactive means mostly below about 43%; further: 0% is about no effect
Pf growth 48h: Primary qHTS for delayed death inhibitors of the malarial parasite plastid, 48 hour incubation; P. falciparum luciferase growth in erythrocytes, 48 h; Potency, µM (top dose mostly 28.7 µM), for inactives: top-dose activity change, negative = inhibition, hits mostly inhibitors; hit rate 5.9% among 310,000; further: potency means the concentration at half of the fitted maximal effect; on the % scale 0 is the no-effect control and ±100 the full control effect
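Here the parasites carry a stable luciferase gene and grow inside erythrocytes in Albumax-based RPMI medium with compound for one erythrocytic cycle. Activity is scored as loss of luminescent signal.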
HCMV inh: qHTS Assay for inhibitors of the human cytomegalovirus (HCMV) | HFF cells, HCMV-luciferase reporter, 72 h; active compounds read low | activity change, negative = inhibition, % at 57.5 µM | hit rate 4.5% among 410,000 | AID 1259415, 2018; in the data active means activity change below about -60%; inconclusive means no clear call, values can overlap the other calls; inactive means above about -39%; further: on the % scale 0 is the no-effect control and ±100 the full control effect
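Inhibition of viral replication was scored as loss of reporter luminescence in HFFs infected with HCMV-luciferase (MOI 1 PFU/cell) for 72 h; compounds tested at 2 doses, normalized to buffer and Salinomycin controls.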
* = called active by the depositor; i = inactive; ? = inconclusive; · = not tested or not shown; [ ] = another dose, or the depositor's remark. Hits are enriched below; roughly 20% of the tested compounds scored in any of these assays. Unless noted, the call rests on the fitted dose curve; in most records, active means well fitted inhibition curve with a large enough effect; inconclusive means small, poorly fitted or top-dose-only effect, or another doubt; inactive means no such curve, though single readings can be large or run the other way.

SMILES | CHX counter | Pf growth 96h | Shiga toxin inh | Pf growth 48h | HCMV inh
CNS(=O)(=O)c1cn(CC(=O)Nc2cccc(OC)c2)cc1S(=O)(=O)NC | · | · | · | · | -21.4
Nc1nsnc1C(=O)NCCO | -1.1 | 2.33µM* | 2.2 | 16.8% | -12.8
COc1ccc(NC(=O)Cn2cc(C(=O)c3ccccc3)c(=O)c3cc(OC)ccc32)c(OC)c1 | · | · | · | · | -0.9
O=C(N=C1SCC(=O)N1c1ccccc1Cl)c1ccco1 | 29.6* | 213.1% | 104.2* | 154.0% | 107.0
COc1cc(-c2nc(-c3ccccc3)c(-c3cccs3)[nH]2)cc(OC)c1O | 7.0 | 1.85µM* | 9.3 | · | -1.5
CCN(C[C@H]1N[C@@](C)(C(=O)OC)[C@H]2C(=O)N(Cc3ccccc3)C(=O)[C@@H]12)C(=O)c1ccccc1 | · | · | · | · | 7.5
COc1ccc(-c2nnc(SCC(=O)N/N=C/c3ccccc3C(=O)O)n2-c2ccccc2)cc1 | 6.1 | -20.4% | -1.3 | 21.6% | -7.4
CCn1c(=O)cc(SCC(=O)NCc2ccc(OC)cc2OC)c2ccccc21 | · | · | · | · | 18.7
CN(CCOc1ccccc1)C(=O)c1cc(S(=O)(=O)N2CCCCC2)ccc1Cl | · | ? | · | 1.8% | ?
O=C(NCCN1CCOCC1)c1cc(-c2ccc(F)cc2)on1 | 14.8 | 0.294µM* | 5.4 | 28.6% | 5.1
O=C(O)c1ccc(N/N=C/c2ccc(-c3cc(Cl)ccc3Cl)o2)cc1 | 81.4* | -2.1% | 112.1* | 85.4% | 16.9
N#C/C(=C\c1ccc(OCCN2CCOCC2)cc1)C(=O)Nc1ccccc1 | 19.8* | ? | 17.0 | 7.2% | 1.0
CC(OC(=O)c1cccc(-n2cnnn2)c1)C(=O)N(C)c1ccccc1 (stereo unspecified) | 1.0 | -0.8% | -14.4 | 17.1% | 34.8
O=C(CN1CCN(S(=O)(=O)/C=C/c2ccccc2)CC1)Nc1ccccc1N1CCOCC1 | -0.8 | 3.7µM* | -6.3 | ? | ?
CCN(CC)c1ccc(NC(=O)c2cccnc2)cc1 | 38.5* | 39.9% | 60.8* | 34.7% | 33.9
CCN(CC)c1ccc(NC(=O)COC(=O)c2cccs2)cc1 | 44.5* | 16.7% | 54.9* | · | 7.2
COc1ccc2c(c1)C(CC(C)=O)N(c1ccc(-c3cnc(OC)nc3)cc1)C(c1ccsc1)=C2 (stereo unspecified) | · | · | · | · | 7.9
CCOC(=O)NC(=O)/C(C#N)=C\Nc1ccc(Cl)cc1Cl | 31.9* | 91.6% | 25.6 | 82.7% | -11.5
COC(=O)C[C@H]1C[C@@H]2c3cc(NS(=O)(=O)c4cccc(OC)c4)ccc3O[C@@H]2[C@@H](CO)O1 | · | · | · | · | -21.6
O=c1c2ccccc2sc2ccc(C#CC3(O)CCCCC3)cc12 | · | · | · | · | -100.1*
CCCN1CCC(=O)N([C@H](CSc2ccc(OC)cc2)Cc2ccccc2)CC1 | -1.4 | 2.94µM* | -6.0 | 10.4µM* | -3.4
Cc1ccc(N(NC(=O)C(O)(c2ccccc2)c2ccccc2)C(=O)CCl)cc1 | -8.6 | ? | -8.8 | 5.22µM* | -99.2*
Clc1ccc(CNc2ccc(N3CCN(Cc4ccccc4)CC3)cc2)cc1 | 1.4 | 9.28µM* | -3.9 | -3.2% | -36.3
COc1cc(C(CC(=O)Nc2cccc(C(C)=O)c2)N2Cc3ccccc3C2=O)cc(OC)c1OC (stereo unspecified) | · | · | · | · | 15.4
O=C(/C=C\c1ccco1)NC(=S)Nc1ccccc1O | 34.1* | 85.4% | 64.3* | 80.3% | 18.6
SMILES | CHX counter | Pf growth 96h | Shiga toxin inh | Pf growth 48h | HCMV inh
Cn1c(O)c(C=Nc2ccc(Br)cc2)sc1=O | 45.4* | 114.4% | 80.4* | 50.9% | -11.7
Cc1cc(CC(=O)O)n(C)c1C(=O)c1ccc(Cl)cc1 | 9.5 | 46.4% | 4.2 | 38.1% | 0.0
FC(F)(F)c1cnc(/C=C/Nc2ccccc2Cl)c(Cl)c1 | 8.3 | 37.9% | -8.3 | 17.2% | 18.6
CN(C(=O)COC(=O)C1CCN(S(=O)(=O)c2cccs2)CC1)c1ccccc1 | -0.7 | 20.4% | -9.0 | -27.5% | -36.3
Cc1ccc(S(=O)(=O)CC(=O)c2ccc(C(C)(C)C)cc2)cc1 | 6.0 | 2.62µM* | 25.9 | 2.33µM* | 18.3
CC(=O)Nc1ccc(S(=O)(=O)Oc2ccc3c(c2)C(C)=CC(C)(C)N3)cc1 | 16.4* | -2.1% | 21.7 | -10.7% | ·
CC1(C)CC(=O)c2sc(NC(=O)c3ccccc3)nc2C1 | 33.2* | -4.0% | 75.1* | 11.2% | ·
Cc1ccc(-c2nnn(CC(=O)N(c3cccc(F)c3)C(C(=O)NC(C)(C)C)c3ccco3)n2)o1 (stereo unspecified) | -0.9 | 3.4% | -6.4 | ? | -2.2
Cc1noc(NS(=O)(=O)c2ccc(N/C=C\C(=O)c3cccc4ccccc34)cc2)c1C | 11.8 | ? | 39.6 | 24.1% | 6.5
COc1cccc(C(=O)/C=C/Nc2ccc(S(=O)(=O)Nc3onc(C)c3C)cc2)c1 | 44.3* | 2.3% | 63.0* | 38.0% | 31.3
CC(Sc1ccc2c(c1)OCCO2)C(=O)Nc1ccc(N2CCOCC2)cc1 (stereo unspecified) | 31.0 | 94.7%[5.75 µM] | 17.9 | -29.7%[5.75 µM] | 77.2
O=C(Nc1ccccc1)C(=O)c1c[nH]c2ccccc12 | 30.8* | 25.2% | 67.1* | 252.1% | 51.6
Cn1ncc(Cl)c1C(=O)NNC(=O)Nc1cccc2ccccc12 | 16.0 | ? | 2.4 | 4.5% | ?
CCn1c(C)nnc1SCC(=O)NC1CCCC1 | -2.0 | 9.2% | -5.7 | 6.6% | 5.4
NCc1ccc(-c2nc3ccccc3o2)cc1 | 59.5* | · | 92.6* | 84.6% | ·
COc1ccc(C(=O)N/N=C/c2ccc(OC)c(COc3ccc(F)cc3)c2)cc1 | 18.7 | ? | 13.3 | ? | 50.8
O=C(O)c1ccc2c(c1)ncn2C1CCCC1 | 47.8* | -21.6% | 113.6* | 100.7% | -8.6
Cc1[nH]c(=O)c(C#N)cc1-c1csc(-c2ccccc2)n1 | -2.8 | 18.9% | -8.0 | · | 10.4
CCN(CC)CCCn1c2c(c(SCC(=O)N3CCc4ccccc43)nc1=O)CCC2 | · | -24.2% | · | ? | -10.0
S=C(Nc1ccccc1)Nc1nccs1 | 29.3* | 7.38µM* | 99.3* | ? | -18.6
COc1ccc([C@@H]2CC=C(C(=O)O)[C@H](c3ccccc3)N2S(=O)(=O)c2ccc(C)cc2)cc1OC | · | ? | · | ? | 8.9
CCCc1cc(C(=O)NNC(=S)Nc2cccc(C)c2)cs1 | 31.0* | 142.3% | 40.3* | 207.0% | 70.6
COc1cc2c(cc1OC)CN(S(C)(=O)=O)CC2 | -8.2 | 29.2% | -11.8 | · | -84.7*
COc1c(C)cc(S(=O)(=O)NCCN2CCOCC2)c(C)c1C | -2.2 | ? | -3.3 | -3.7% | -10.0
COc1ccccc1CNC(=O)C(=O)NCC1CCCN1S(=O)(=O)c1cc(C)ccc1C (stereo unspecified) | · | · | · | · | 15.5
Cc1ccc(SC(C)C(=O)NCCC2=CCCCC2)cc1 (stereo unspecified) | -0.8 | 11.7µM* | 2.2 | 0.5% | 6.9

Source: PubChem BioAssay
